Inconclusive results are not listed. Entries that show only a call come without a potency. Calls of active or inactive are those of the source. The call rests on the fitted dose curve; in most records, active means well fitted activation curve with a large enough effect; inconclusive means small, poorly fitted or top-dose-only effect; inactive means flat fitted curve, though single readings scatter.
Experiment: Cell viability assay for measurement of the protective activity of small molecules against cell death caused by Zika virus infection in human astrocytoma cells
Settings: SNB-19 Zika virus cytoprotection, ATP luminescence, 72 h; series mostly up to 46.1 µM
From the text: National Center for Advancing Translational Sciences [NCATS] Johns Hopkins University School of Medicine Florida State University Assay Overview: Zika virus infection causes cell death in certain cell types including human neural progenitor cells (hNPCs), astrocytes, and astrocytoma cell line (SNB-19). This cell viability assay measures the ATP content (level) in human astrocytoma cells (SNB-19) using a luminescence readout that is proportional to viable cell numbers. Decrease in the luminescence signal after Zika virus infection indicates the cell death caused by Zika virus. Small molecule inhibitors […] the decreased luminescence signal after Zika virus infection, indicating the protective effect of that small molecule on the cell death caused by Zika virus infection. This observed protective effect of small molecules against Zika virus induced cell death may result from inhibition of virus replication or cellular response to the virus infection.
Assay Protocol Summary: The medium for SNB-19 cells is composed of RPMI 1640 (ATCC, Cat.# 30-2001), 10% fetal bovine serum (FBS) (GE healthcare Life Sciences, Cat.# SH30071.03), and 1% Pen/Strep (Gibco, Cat.# 15140-122). The ATP content assay kit (PerkinElmer, Cat.# 6016731) was used to determine cell viability. The reagent was reconstituted and prepared as described by the manufacturer. Cells were seeded in 384- or 1536-well assay plates and cultured at 37 C with 5% CO2 for 16 to 20 hours. The typical cell seeding density in the 1536-well plate assay is 250 cells/well in 3ul medium for SNB-19 cells in tissue culture treated plates. Compounds were added to cells and incubated for one hour before addition of ZIKV solution to cells (2 FFU/cell). After incubation at 37 C with 5% CO2 for 72 hours, the reagent mixture of the ATP content assay kit was added to each well, followed by incubation at room temperature for 10 minutes. The luminescence intensity of the assay plates was measured using a ViewLux plate reader (PerkinElmer). […] The percentage inhibitions of the decreased cell viability by small molecule inhibitors were then calculated.
With `CC=CC[C@@H](C)C(=O)[C@H]1C(=O)N[C@@H](C(C)C)C(=O)N(C)CC(=O)N(C)[C@@H](CC(C)C)C(=O)N[C@@H](C(C)C)C(=O)N(C)[C@@H](CC(C)C)C(=O)N[C@@H](C)C(=O)N[C@H](C)C(=O)N(C)[C@@H](CC(C)C)C(=O)N(C)[C@@H](CC(C)C)C(=O)N(C)[C@@H](C(C)C)C(=O)N1C` the Potency was “inactive”.
For `O=C1c2ccccc2C(=O)c2c1ccc(O)c2O`, the Potency was “inactive”.
For `CC(C(=O)O)c1ccc(C(=O)c2cccs2)cc1` (stereo not given), the Potency was “inactive”.
With `O=C(O)c1cccc(-c2noc(-c3ccccc3F)n2)c1` the Potency was “inactive”.
In the case of `[O-][n+]1ccccc1SSc1cccc[n+]1[O-]`, the Potency is reported as “inactive”.
In the case of `COc1ccc(-c2cc(=S)ss2)cc1`, the Potency is reported as “inactive”.
For `O=c1[nH]nc(Sc2ncc([N+](=O)[O-])s2)n1-c1ccc2c(c1)OCCO2`, the Potency was 6.15 µM (active).
In the case of `O=C(c1ccccc1)c1ccc2n1CCC2C(=O)O` (stereo not given), the Potency is reported as “inactive”.
For `O=c1cc(-c2ccccc2)oc2cc(O)c(O)c(O)c12`, the Potency was “inactive”.
In the case of `O=C(C=CC=Cc1ccc2c(c1)OCO2)N1CCCCC1`, the Potency is reported as “inactive”.
With `CCCCCCCC/C=C/C(=O)O` the Potency was “inactive”.
In the case of `O=C(O)Cc1ccc(-c2ccccc2)cc1`, the Potency is reported as “inactive”.
In the case of `COc1cccc2c1C(=O)c1c(O)c3c(c(O)c1C2=O)C[C@@](O)(C(=O)CO)C[C@@H]3O[C@H]1C[C@H](N)[C@H](O[C@@H]2CCCCO2)[C@H](C)O1`, the Potency is reported as “inactive”.
In the case of `C=C1C(=O)[C@@]23C(CC[C@@H]1[C@H]2O)[C@@]12CO[C@]3(O)[C@@H](O)[C@@H]1C(C)(C)CC[C@@H]2O` (stereo not given in full), the Potency is reported as “inactive”.
For `C=CCCCCCCCCC(=O)O`, the Potency was “inactive”.
For `CCOC1OC(=O)C[C@H]1NC(=O)[C@@H]1CCCN1C(=O)[C@@H](NC(=O)c1ccc(N)c(Cl)c1)C(C)(C)C` (stereo not given in full), the Potency was “inactive”.
For `O=C(O)c1cc([N+](=O)[O-])ccc1NCCCc1ccccc1`, the Potency was “inactive”.
With `Cc1ccc2c(n1)Oc1ccc(C(C)C(=O)OCC(=O)N(C)C)cc1C2` (stereo not given) the Potency was “inactive”.
With `CC(=O)OC(C)OC(=O)C(C)c1ccc(-c2ccccc2)c(F)c1` (stereo not given) the Potency was “inactive”.
In the case of `CC(C)(C)OC(=O)CN(Cc1ccc(Cl)cc1)Cc1ccc([N+](=O)[O-])s1`, the Potency is reported as 35.5 µM (active).
In the case of `O=c1oc2cc(O)ccc2s1`, the Potency is reported as “inactive”.
With `c1ccc(CCNc2nc(-c3ccccc3)cs2)cc1` the Potency was “inactive”.
With `OCc1ccc(-c2ccc(-c3ccc(CO)s3)o2)s1` the Potency was “inactive”.
In the case of `COc1ccc(-c2coc3cc(O)ccc3c2=O)cc1`, the Potency is reported as “inactive”.
With `CC(=NNC(=S)N1CCC1)c1ccccn1` the Potency was 0.69 µM (active).
In the case of `O=C1c2ccccc2C(=O)c2c(NCCc3ccc(O)cc3)ccc(NCCc3ccc(O)cc3)c21`, the Potency is reported as 19.5 µM (active).
With `CNC1[C@H](O)C(O[C@@H]2C(O)C(O[C@H]3O[C@H]([C@@H](C)NC)CC[C@H]3N)[C@@H](N)C[C@H]2N)OC[C@]1(C)O` (stereo not given in full) the Potency was “inactive”.
For `O=C(O)[C@H](CC(=O)N1C[C@@H]2CCCC[C@H]2C1)Cc1ccccc1`, the Potency was “inactive”.
For `Oc1ccc(/C=C/c2cc(O)cc(O)c2)cc1`, the Potency was “inactive”.
With `O=C(O)c1ccccc1Nc1cccc(C(F)(F)F)c1` the Potency was “inactive”.
For `COc1ccc(/C=C/C(=O)Nc2ccccc2C(=O)O)cc1OC`, the Potency was “inactive”.
For `CC(C)c1ccc2oc3nc(N)c(C(=O)O)cc3c(=O)c2c1`, the Potency was “inactive”.
In the case of `O=C(O)c1ccccc1NCCc1ccccc1`, the Potency is reported as “inactive”.
In the case of `CC(C(=O)O)c1ccc(C(=O)c2ccccc2)s1` (stereo not given), the Potency is reported as “inactive”.
In the case of `CCCCC1C(=O)N(c2ccccc2)N(c2ccc(O)cc2)C1=O` (stereo not given), the Potency is reported as 19.5 µM (active).
For `Cc1oncc1C(=O)Nc1ccc(C(F)(F)F)cc1`, the Potency was “inactive”.
With `O=C(OCc1ccccc1)c1ccc(O)cc1` the Potency was “inactive”.
In the case of `Oc1cc(O)cc(/C=C/c2ccc(O)c(O)c2)c1`, the Potency is reported as “inactive”.
For `CCCSc1ccc2nc(NC(=O)OC)[nH]c2c1`, the Potency was “inactive”.
For `COc1ccc(NC(=O)/C=C/c2ccc(Cl)cc2)cc1`, the Potency was “inactive”.
